In PubChem BioAssay (Tox21):
Records with an inconclusive call do not appear. Activity calls are given as the source filed them. Unless noted, calls follow the shape of the dose curve; as a rule, active = well fitted curve in the direction sought with a large enough effect in the repeat runs; inconclusive = weak or mixed curves; inactive = no such curve, though single readings can be large; an effect the other way counts as inactive or inconclusive.

Experiment: qHTS assay to identify small molecule antagonists of the TGF-beta/Smad signaling pathway - cell viability counter screen (AID 1346824); also: nearly all actives have a fitted effect of over 50% in size
Conditions: SBE-bla HEK293T viability, CellTiter-Glo luminescence; series mostly up to 76.8 µM
Method in brief: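 SBE-bla HEK 293T cells were plated overnight at 37 C, then given compounds in DMSO plus TGF-beta1 (added as 0.25 ng/mL solution) for 5 hr. After the bla read, CellTiter-Glo was added to the same wells and luminescence read after 30 min at room temperature.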

Row | Compound | outcome
1 | NCCNC(=O)c1ccc(Cl)cn1 | inactive
2 | CC1CCN(CCCC(=O)c2ccc(F)cc2)CC1 | inactive
3 | OCCN1C[C@H](O)[C@@H](O)[C@H](O)[C@H]1CO | inactive
4 | CCCCCCC(CCCCCCCCCCC(=O)OCC(COC(C)=O)OC(C)=O)OC(C)=O (stereo unspecified) | inactive
5 | NC(=O)CCCCC1CCSS1 (stereo unspecified) | inactive
6 | COc1cc(O)cc(O)c1 | inactive
7 | C#CC(O)C(CC)CCCC (stereo unspecified) | inactive
8 | O=C1OC(=O)c2cc([N+](=O)[O-])ccc21 | inactive
9 | COCCOC(=O)CC#N | inactive
10 | c1ccc(CCCc2ccccn2)cc1 | inactive
11 | CNc1ncnc2nc[nH]c12 | inactive
12 | N#CCN(CC#N)CCN(CC#N)CC#N | inactive
13 | Nc1nc2c(ncn2CCC(CO)CO)c(=O)[nH]1 | inactive
14 | CCCCCCCCCCCCI | inactive
15 | CCC(C)OC(=O)N1CCCCC1CCO (stereo unspecified) | inactive
16 | CC(C)(C)C(=O)/C=C/c1ccc(Cl)cc1 | inactive
17 | CC(C)(C)N(CCO)CCO | inactive
18 | C=CC(=O)OCCCCCC | inactive
19 | NS(=O)(=O)c1cc2c(cc1C(F)(F)F)NC(Cc1ccccc1)NS2(=O)=O (stereo unspecified) | inactive

Row | Compound | outcome
20 | CC1=CC(=O)CCC1 | inactive
21 | CCCc1ccc(N)cc1 | inactive
22 | COc1cccc(Br)c1 | inactive
23 | CC(C)(O)Cc1ccccc1 | inactive
24 | CCN(CC)C(=O)c1ccc(O)c(OC)c1 | inactive
25 | CCO[Si](C)(OCC)OCC | inactive
26 | COC(=O)CCCCCCCCC(=O)OC | inactive
27 | CCC(=O)Nc1cccc(N)c1 | inactive
28 | Nc1cc(C(Cl)=C(Cl)Cl)c(S(N)(=O)=O)cc1S(N)(=O)=O | inactive
29 | CCCCCCCCCCCCCCCCCC(=O)OCCCCCCCCCCCCCC(C)C | inactive
30 | NC(=O)c1ncn([C@@H]2O[C@H](CO)[C@@H](O)[C@H]2O)c1N | inactive
31 | CCCCCCCCCCC1CO1 (stereo unspecified) | inactive
32 | NS(=O)(=O)c1cc2c(cc1Cl)NC(CSCc1ccccc1)=NS2(=O)=O | inactive
33 | CCc1cc(S(=O)(=O)O)c2cc(C(C)C)cccc1-2 | inactive
34 | OCC(O)[C@@H](O)[C@H](O)[C@H](O)CO[C@H]1O[C@H](CO)[C@@H](O)[C@H](O)[C@H]1O (stereo partly specified) | inactive
35 | C=CCOCC(O)CS(=O)(=O)O (stereo unspecified) | inactive
36 | CCCCCCCCCCCCCCC | inactive
37 | C=CCOc1nc(OCC=C)nc(OCC=C)n1 | inactive

Experiment: qHTS assay to identify small molecule agonists of the TGF-beta/Smad signaling pathway - cell viability counter screen (AID 1346829); also: top concentration of the series differs between compounds; nearly all actives have a fitted effect of over 45% in size
Conditions: SBE-bla HEK293T viability, CellTiter-Glo luminescence, 5 h; series mostly up to 76.8 µM
Method in brief: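 Tox21 qHTS format: SBE-bla HEK 293T cells treated with DMSO-dissolved compounds for 5 hr; CellTiter-Glo luminescence after 30 min at room temperature.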

Row | Compound | outcome
38 | NCCNC(=O)c1ccc(Cl)cn1 | inactive
39 | CC1CCN(CCCC(=O)c2ccc(F)cc2)CC1 | inactive
40 | OCCN1C[C@H](O)[C@@H](O)[C@H](O)[C@H]1CO | inactive
41 | CCCCCCC(CCCCCCCCCCC(=O)OCC(COC(C)=O)OC(C)=O)OC(C)=O (stereo unspecified) | inactive
42 | NC(=O)CCCCC1CCSS1 (stereo unspecified) | inactive
43 | COc1cc(O)cc(O)c1 | inactive
44 | C#CC(O)C(CC)CCCC (stereo unspecified) | inactive
45 | O=C1OC(=O)c2cc([N+](=O)[O-])ccc21 | inactive
46 | COCCOC(=O)CC#N | inactive
47 | c1ccc(CCCc2ccccn2)cc1 | inactive
48 | CNc1ncnc2nc[nH]c12 | inactive
49 | N#CCN(CC#N)CCN(CC#N)CC#N | inactive
50 | Nc1nc2c(ncn2CCC(CO)CO)c(=O)[nH]1 | inactive
51 | CCCCCCCCCCCCI | inactive
52 | CCC(C)OC(=O)N1CCCCC1CCO (stereo unspecified) | inactive
53 | CC(C)(C)C(=O)/C=C/c1ccc(Cl)cc1 | inactive
54 | CC(C)(C)N(CCO)CCO | inactive
55 | C=CC(=O)OCCCCCC | inactive
56 | NS(=O)(=O)c1cc2c(cc1C(F)(F)F)NC(Cc1ccccc1)NS2(=O)=O (stereo unspecified) | inactive

Row | Compound | outcome
57 | CC1=CC(=O)CCC1 | inactive
58 | CCCc1ccc(N)cc1 | inactive
59 | COc1cccc(Br)c1 | inactive
60 | CC(C)(O)Cc1ccccc1 | inactive
61 | CCN(CC)C(=O)c1ccc(O)c(OC)c1 | inactive
62 | CCO[Si](C)(OCC)OCC | inactive
63 | COC(=O)CCCCCCCCC(=O)OC | inactive
64 | CCC(=O)Nc1cccc(N)c1 | inactive
65 | Nc1cc(C(Cl)=C(Cl)Cl)c(S(N)(=O)=O)cc1S(N)(=O)=O | inactive
66 | CCCCCCCCCCCCCCCCCC(=O)OCCCCCCCCCCCCCC(C)C | inactive
67 | NC(=O)c1ncn([C@@H]2O[C@H](CO)[C@@H](O)[C@H]2O)c1N | inactive
68 | CCCCCCCCCCC1CO1 (stereo unspecified) | inactive
69 | NS(=O)(=O)c1cc2c(cc1Cl)NC(CSCc1ccccc1)=NS2(=O)=O | inactive
70 | CCc1cc(S(=O)(=O)O)c2cc(C(C)C)cccc1-2 | inactive
71 | OCC(O)[C@@H](O)[C@H](O)[C@H](O)CO[C@H]1O[C@H](CO)[C@@H](O)[C@H](O)[C@H]1O (stereo partly specified) | inactive
72 | C=CCOCC(O)CS(=O)(=O)O (stereo unspecified) | inactive
73 | CCCCCCCCCCCCCCC | inactive
74 | C=CCOc1nc(OCC=C)nc(OCC=C)n1 | inactive

Experiment: qHTS assay to identify small molecule agonists of the TGF-beta/Smad signaling pathway (AID 1346859; active = well fitted activation curve with a large enough effect in the signal ratio in the repeat runs, not every such curve was filed as active; the % refers to the signal ratio)
Conditions: SBE-bla HEK293T, TGF-beta/Smad beta-lactamase reporter, 5 h; series mostly up to 76.8 µM
Method in brief: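 SBE-bla HEK293T cells plated overnight, then compound exposure for 5 h at 37 C. Beta-lactamase reporter read with LiveBLAzer B/G FRET substrate after 2 h at room temperature, fluorescence at 405 nm excitation, 460/530 nm emission.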

Row | Compound | outcome
75 | NCCNC(=O)c1ccc(Cl)cn1 | inactive
76 | CC1CCN(CCCC(=O)c2ccc(F)cc2)CC1 | inactive
77 | OCCN1C[C@H](O)[C@@H](O)[C@H](O)[C@H]1CO | inactive
78 | CCCCCCC(CCCCCCCCCCC(=O)OCC(COC(C)=O)OC(C)=O)OC(C)=O (stereo unspecified) | inactive
79 | NC(=O)CCCCC1CCSS1 (stereo unspecified) | inactive
80 | COc1cc(O)cc(O)c1 | inactive
81 | C#CC(O)C(CC)CCCC (stereo unspecified) | inactive
82 | O=C1OC(=O)c2cc([N+](=O)[O-])ccc21 | inactive
83 | COCCOC(=O)CC#N | inactive
84 | c1ccc(CCCc2ccccn2)cc1 | inactive
85 | CNc1ncnc2nc[nH]c12 | inactive
86 | N#CCN(CC#N)CCN(CC#N)CC#N | inactive
87 | Nc1nc2c(ncn2CCC(CO)CO)c(=O)[nH]1 | inactive
88 | CCCCCCCCCCCCI | inactive
89 | CCC(C)OC(=O)N1CCCCC1CCO (stereo unspecified) | inactive
90 | CC(C)(C)C(=O)/C=C/c1ccc(Cl)cc1 | inactive
91 | CC(C)(C)N(CCO)CCO | inactive
92 | C=CC(=O)OCCCCCC | inactive
93 | NS(=O)(=O)c1cc2c(cc1C(F)(F)F)NC(Cc1ccccc1)NS2(=O)=O (stereo unspecified) | inactive

Row | Compound | outcome
94 | CC1=CC(=O)CCC1 | inactive
95 | CCCc1ccc(N)cc1 | inactive
96 | COc1cccc(Br)c1 | inactive
97 | CC(C)(O)Cc1ccccc1 | inactive
98 | CCN(CC)C(=O)c1ccc(O)c(OC)c1 | inactive
99 | CCO[Si](C)(OCC)OCC | inactive
100 | COC(=O)CCCCCCCCC(=O)OC | inactive
101 | CCC(=O)Nc1cccc(N)c1 | inactive
102 | Nc1cc(C(Cl)=C(Cl)Cl)c(S(N)(=O)=O)cc1S(N)(=O)=O | inactive
103 | CCCCCCCCCCCCCCCCCC(=O)OCCCCCCCCCCCCCC(C)C | inactive
104 | NC(=O)c1ncn([C@@H]2O[C@H](CO)[C@@H](O)[C@H]2O)c1N | inactive
105 | CCCCCCCCCCC1CO1 (stereo unspecified) | inactive
106 | NS(=O)(=O)c1cc2c(cc1Cl)NC(CSCc1ccccc1)=NS2(=O)=O | inactive
107 | CCc1cc(S(=O)(=O)O)c2cc(C(C)C)cccc1-2 | inactive
108 | OCC(O)[C@@H](O)[C@H](O)[C@H](O)CO[C@H]1O[C@H](CO)[C@@H](O)[C@H](O)[C@H]1O (stereo partly specified) | inactive
109 | C=CCOCC(O)CS(=O)(=O)O (stereo unspecified) | inactive
110 | CCCCCCCCCCCCCCC | inactive
111 | C=CCOc1nc(OCC=C)nc(OCC=C)n1 | inactive
